Results on nine molecules are retold here after PubChem BioAssay (NCI).

Test systems include HCT-15 colon; HT29 colon; SNB-75 CNS; SNB-19 CNS; U251 CNS; SK-MEL-5 melanoma; UACC-62 melanoma; LOX IMVI melanoma; SK-MEL-28 melanoma; SK-MEL-2 melanoma; EKVX NSCLC; SN12C renal; UO-31 renal; TK-10 renal; ACHN renal; CAKI-1 renal; A498 renal; CCRF-CEM leukemia; MOLT-4 leukemia; PC-3 prostate.
Assay in all cases: NCI-60 one-dose screen, 48 h (100 = growth as untreated, 0 = no growth, -100 = all killed)
Details in all cases: 10 µM unless noted

About 83,000 compounds went through this panel and 20% of them were active in at least one assay; those are over-represented in the sample as a whole.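 The endpoint reported here, percent growth, reads 100 for growth as untreated, 0 for no net growth and -100 for all cells dead.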 Unmarked numbers belong to inactive results. Activity calls are given as the source filed them. The calls were made as follows: active = growth percent below 10; inactive = the rest.

With `Cc1cc(Cl)ccc1OC(C)C(=O)Nc1nnc(C2CC2)s1` (stereo not given), the growth in the assay on HCT-15 colon was 119%; in the assay with HT29 colon, 66.4%; in the assay on SNB-75 CNS it was 104%; in the assay with SNB-19 CNS it was 95.6%; in the assay on U251 CNS, 101%; with SK-MEL-5 melanoma, 74%. Further, the growth was 85.5% in the assay with UACC-62 melanoma; 95.4% in the assay with LOX IMVI melanoma; 120% in the assay with SK-MEL-28 melanoma; 36.3% with SK-MEL-2 melanoma; 98.6% in the assay with EKVX NSCLC; 96.4% with SN12C renal. Besides, the growth in the assay on UO-31 renal was 40.1%; with TK-10 renal, 104%; in the assay with ACHN renal, 109%; in the assay on CAKI-1 renal, 103%; in the assay with A498 renal, 95.2%; in the assay with CCRF-CEM leukemia, 95.9%. For the same molecule, the growth in the assay on MOLT-4 leukemia was 108%.
For the molecule `COc1ccc(OC)c(-c2ccc(-c3ccccc3N)c3[nH]c4ccccc4c23)c1`, the growth in the assay with HCT-15 colon is 88.3%; in the assay with HT29 colon, 63.4%; in the assay with SNB-75 CNS, 89.7%; in the assay on SNB-19 CNS it was 89.1%; in the assay with U251 CNS it was 77.9%; with SK-MEL-5 melanoma, 79.4%. Further, the growth in the assay with UACC-62 melanoma was 64.4%; in the assay on LOX IMVI melanoma, 84%; with SK-MEL-28 melanoma, 107%; in the assay on SK-MEL-2 melanoma, 77.1%; in the assay on SN12C renal, 87.6%; in the assay with UO-31 renal, 58.4%. In addition, the growth is 103% in the assay with TK-10 renal; 80.7% with ACHN renal; 73% with CAKI-1 renal; 103% in the assay with CCRF-CEM leukemia; 56.4% in the assay with MOLT-4 leukemia.
Regarding `CCO/C=N/NC(=O)c1ccncc1`, the growth with HCT-15 colon is 108%; in the assay on HT29 colon, 101%; in the assay with SNB-75 CNS, 93.3%; in the assay on SNB-19 CNS, 105%; with U251 CNS, 105%; with SK-MEL-5 melanoma, 104%. Moreover, the growth in the assay on UACC-62 melanoma was 107%; with LOX IMVI melanoma, 98.7%; in the assay with SK-MEL-28 melanoma, 108%; in the assay with SK-MEL-2 melanoma, 102%; in the assay on EKVX NSCLC, 102%; with SN12C renal it was 111%. The growth with TK-10 renal is 103%; in the assay with ACHN renal, 108%; in the assay with CAKI-1 renal, 100%; in the assay with A498 renal it was 104%; with CCRF-CEM leukemia, 106%; with MOLT-4 leukemia, 107%.
With `COc1ccc(/C=N/NC(=O)Cn2c(Cc3cccc4ccccc34)nc3ccccc32)cc1`, the growth is 95.7% in the assay with HCT-15 colon; 108% with HT29 colon; 102% in the assay on SNB-75 CNS; 92.2% with SNB-19 CNS; 99.7% in the assay on U251 CNS; 96.1% in the assay with SK-MEL-5 melanoma. The growth is 87.7% in the assay on UACC-62 melanoma; 88.3% in the assay with LOX IMVI melanoma; 109% in the assay on SK-MEL-28 melanoma; 99.5% in the assay on SK-MEL-2 melanoma; 93.1% with SN12C renal; 72.1% in the assay on UO-31 renal. Further, the growth with TK-10 renal is 105%; with ACHN renal, 107%; with CAKI-1 renal, 83.8%; with A498 renal, 85.5%; in the assay with CCRF-CEM leukemia it was 91%; with MOLT-4 leukemia it was 69.5%.
On to `C=CCN=C1NC(=O)/C(=C/c2cc(C(C)(C)C)c(O)c(C(C)(C)C)c2)S1`, for which the growth with HCT-15 colon was 42.1%; in the assay on HT29 colon it was 26.9%; in the assay with SNB-75 CNS, 88.8%; with SNB-19 CNS, 83.6%; with U251 CNS, 77%; in the assay on SK-MEL-5 melanoma, 49.3%. Also, the growth in the assay on UACC-62 melanoma was 63.8%; with LOX IMVI melanoma, 70.8%; with SK-MEL-28 melanoma it was 73.3%; in the assay with SK-MEL-2 melanoma it was 40.1%; with SN12C renal, 91%; in the assay on UO-31 renal, 67%. Moreover, the growth is 79.4% with TK-10 renal; 87% in the assay on ACHN renal; 47.8% in the assay with CAKI-1 renal; 69.4% with CCRF-CEM leukemia; 47.4% in the assay with MOLT-4 leukemia.
In the case of `C=CCOc1ccc(/C(O)=C2\C(=O)C(=O)N(c3nccs3)C2c2ccccc2F)cc1` (stereo not given), the growth is 82.1% in the assay on HCT-15 colon; 108% in the assay with HT29 colon; 89.8% in the assay with SNB-75 CNS; 102% with SNB-19 CNS; 93% in the assay on U251 CNS; 94.7% in the assay on SK-MEL-5 melanoma. The growth in the assay on UACC-62 melanoma is 76.6%; with LOX IMVI melanoma, 90.3%; in the assay on SK-MEL-28 melanoma it was 107%; with SK-MEL-2 melanoma, 54%; in the assay with EKVX NSCLC, 133%; with SN12C renal it was 103%. Moreover, the growth is 110% in the assay with UO-31 renal; 89.1% in the assay with TK-10 renal; 79.4% in the assay with ACHN renal; 98.7% in the assay with CAKI-1 renal; 131% in the assay on CCRF-CEM leukemia; 98.3% with MOLT-4 leukemia.
For the molecule `O=C(CN1CCN(c2cc3c(cc2F)c(=O)c(C(=O)O)cn3C2CC2)CC1)Nc1ccc(C(=O)/C=C/c2ccc(Cl)cc2)cc1`, the growth in the assay on HCT-15 colon is 111%; with HT29 colon, 106%; in the assay with SNB-75 CNS it was 84.8%; with SNB-19 CNS, 92.9%; with U251 CNS it was 99%; in the assay on SK-MEL-5 melanoma it was 96.8%. The growth with UACC-62 melanoma was 93.1%; in the assay with LOX IMVI melanoma it was 78.9%; in the assay on SK-MEL-28 melanoma, 96.5%; in the assay with SK-MEL-2 melanoma it was 113%; in the assay on SN12C renal, 94.2%; in the assay with UO-31 renal, 94.6%. Moreover, the growth with TK-10 renal is 111%; in the assay with ACHN renal, 107%; in the assay with CAKI-1 renal it was 102%; in the assay with A498 renal, 102%; with CCRF-CEM leukemia, 99.5%; in the assay on MOLT-4 leukemia it was 110%.
Consider `Cc1cccc(NC(=O)c2sc3nc4c(cc3c2N)CCCC4)c1`, for which the growth with HCT-15 colon was 23.9%; with HT29 colon, 15.4%; in the assay with SNB-75 CNS, 34.5%; with SNB-19 CNS it was 50.5%; with U251 CNS it was 34.4%; with SK-MEL-5 melanoma, 33.9%. In addition, the growth is 26.5% in the assay with UACC-62 melanoma; 40.3% with LOX IMVI melanoma; 53% with SK-MEL-28 melanoma; 54.9% with SK-MEL-2 melanoma; 51.8% in the assay with SN12C renal; 54.2% with UO-31 renal. The growth in the assay on TK-10 renal was 70.7%; in the assay with ACHN renal, 48.9%; with CAKI-1 renal, 40.8%; in the assay on A498 renal, 44.3%; in the assay with CCRF-CEM leukemia, 19.4%; in the assay with MOLT-4 leukemia it was 33.6%.
As for `CC(C)[C@H](CO)Nc1nc(Nc2ccc(C(=O)NCCNS(=O)(=O)c3cccc4c(N(C)C)cccc34)c(Cl)c2)c2ncn(C(C)C)c2n1`, the growth was 51.9% in the assay with HCT-15 colon; 10.6% in the assay with SNB-75 CNS; 24.6% with SNB-19 CNS; 1.44% (active) in the assay on U251 CNS; 17% in the assay with PC-3 prostate; 12.1% in the assay with SK-MEL-5 melanoma. In addition, the growth in the assay on UACC-62 melanoma was 22.2%; with LOX IMVI melanoma it was -3.44% (active); in the assay with SK-MEL-28 melanoma, 15.7%; with SK-MEL-2 melanoma it was -16.1% (active); in the assay with SN12C renal it was 12.1%; in the assay with UO-31 renal it was 77.2%. For the same molecule, the growth was 43.4% in the assay with ACHN renal; 48.6% in the assay on CAKI-1 renal; -9.15% (active) with A498 renal; -1.68% (active) in the assay on CCRF-CEM leukemia; -12.1% (active) in the assay on MOLT-4 leukemia.
